# Shown are actives, neighbours in structure and some others; about 2.4% of the full set was active somewhere.
# D2 ag-1: D2 dopamine receptor (human) agonism | 0.53% of 340,000 active | AID 485358 | activation, % at 2 µM | P14416 | HEK293 T-REx D2 cells, calcium flux agonist mode;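 active means activation over 3 SD above normal in the single-dose calcium agonist read, cut at about 30% in these data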; further: 0% is about no effect
# Target sequence (P14416 whole entry, looked up): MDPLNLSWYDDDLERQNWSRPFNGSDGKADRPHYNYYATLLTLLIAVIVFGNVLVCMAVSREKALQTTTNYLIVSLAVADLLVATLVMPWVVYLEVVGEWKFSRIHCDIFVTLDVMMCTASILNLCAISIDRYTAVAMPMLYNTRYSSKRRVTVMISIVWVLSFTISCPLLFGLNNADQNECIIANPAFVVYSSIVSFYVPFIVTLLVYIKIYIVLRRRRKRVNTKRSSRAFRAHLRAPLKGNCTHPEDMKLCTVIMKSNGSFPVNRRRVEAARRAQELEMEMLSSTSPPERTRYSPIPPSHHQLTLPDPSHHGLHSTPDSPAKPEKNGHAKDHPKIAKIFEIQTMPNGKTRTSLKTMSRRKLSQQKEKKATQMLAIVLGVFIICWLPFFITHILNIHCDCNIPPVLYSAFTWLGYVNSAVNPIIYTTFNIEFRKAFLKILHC
#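 Tetracycline-induced HEK293 T-REx cells with force-coupled D2 receptor, plated overnight at 30 C, loaded with no-wash calcium dye. After a 10 s baseline, compound was pin-added and calcium flux read kinetically for 180 s; calcium rises flagged agonists.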
# D2 PAM-1: positive allosteric modulators of human D2 dopamine receptor | potentiation, % (test concentration not listed) | P14416 | 0.23% of 360,000 active | DiscoveRx D2 beta-arrestin cells, luminescence, 90 min; 100% = 57 uM dopamine signal; in the data active means potentiation above about 50%; inconclusive means mostly about 30% to 49%
#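 PathHunter D2 cells, attached overnight at 37 deg C, received compound in DMSO plus dopamine at EC20 (50 nM final) for 90 min at 37 deg C. Beta-arrestin recruitment was read as luminescence after 1 h with detection reagent at ambient temperature.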
# D2 ag-2: activates the human D2 dopamine receptor. P14416. DiscoveRx PathHunter D2 beta-arrestin, luminescence, 90 min; 100% = 57 uM dopamine signal. 0.084% of 360,000 active. activation, % (test concentration not listed); in the data active means activation above about 40%; inconclusive means between about 15% and that limit
#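 DiscoveRx PathHunter D2 beta-arrestin cells (2,100/well) attached overnight, then compound-stimulated 90 min at 37 C in HBSS/10 mM HEPES/0.1% Tween-20 buffer; beta-galactosidase complementation read by luminescence after 1 h at ambient temperature. Dopamine 57 uM final (EC100) as control.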
# D2 antagonist: antagonists of human D2 dopamine receptor; HEK293 TREx D2 cells, calcium flux, dopamine EC80; inhibition, % at 10 µM; 2% of 340,000 active; AID 485344; in the data active means inhibition above about 30%; inactive means below that, where a call was filed; further: 0% is about no effect
#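 Tetracycline-induced HEK293 TREx cells expressing D2 receptor forced-coupled to calcium signalling, loaded with no-wash calcium dye. Compounds added and calcium flux read 180 s, then dopamine added at EC80 and read a further 180 s.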
# D2 PAM-2: positive allosteric modulators of human D2 dopamine receptor; P14416; HEK293 T-REx D2, calcium flux, EC20 dopamine potentiation; potentiation, % at 10 µM; 0.34% of 340,000 active; AID 485347;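 active means potentiation over 3 SD above the plate norm, cut at about 30% in these data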; further: 0% is about no effect
#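 Potentiation of an EC20 dopamine calcium response measured kinetically over 180 s, after a preceding 180 s compound-only read flagging agonists. Cells: inducible Hek293 Trex D2 line, 4000/well, cultured overnight at 30 C before dye loading.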
# Numbers without * were called inactive; ? = inconclusive; . = no result given.
SMILES,D2 ag-1,D2 PAM-1,D2 ag-2,D2 antagonist,D2 PAM-2
CC1CCN(C(=O)CCc2ccc(Oc3cc([N+](=O)[O-])cc([N+](=O)[O-])c3)cc2)CC1,.,84*,?,.,.
O=C(O)CCCC(=O)Nc1cccc(C(F)(F)F)c1,0,-2,-1,12,-3
CCC1CCCCN1CCCNC(=O)c1ccc2c(c1)N(Cc1ccccc1F)C(=O)c1ccccc1S2(=O)=O (stereo not given),3,.,.,.,10
CCC(CNc1cc(OC)cc2cccnc12)NC1CCCCC1 (stereo not given),-1,-19,7,47*,-18
CN(C(=O)C1=CC(c2ccc3c(c2)OCO3)=NS(=O)(=O)N1C)c1ccccc1,0,.,.,.,0
CCn1cnc2c1c(=O)n(Cc1csc(-c3ccccc3)n1)c(=O)n2Cc1ccccc1,1,-1,0,4,7
COc1ccc(CCNC(=O)c2ccc3c(c2)OCCO3)cc1,2,-3,1,0,1
CCN(CC)C(=O)N1c2ccccc2C=Cc2ccccc21,0,0,-3,-4,-2
COc1ccc(N=C2S/C(=C\c3ccco3)C(=O)N2CC(C)C)cc1,0,-24,-3,36*,10
CCCS(=O)(=O)N1CCC(C(=O)NCCCN2CCC(Cc3ccccc3)CC2)CC1,1,-22,-2,33*,-3
O=C(Nc1ccccc1C(=O)Nc1ccccc1)c1cccs1,-2,-2,2,-18,.
COc1cccc(-n2cc(C(=O)Nc3cc(OC)c(OC)c(OC)c3)c3ccccc3c2=O)c1,0,.,.,.,3
Cc1ccc(-c2nc3ncccc3o2)cc1NC(=O)Cc1ccc(Cl)cc1,0,-9,-1,15,31*
CCc1nc2ccc(C(=O)Nc3cc(-c4ccccc4)ccc3OC)cn2c1N(C=O)CCC(C)C,.,-2,134*,.,.
CCN1C(=O)c2ccccc2Sc2ccc(C(=O)NCCCN3CCCCC3)cc21,0,-33,-4,25,-12
Cc1ccc(N2C(=O)c3cccc4c(N)ccc(c34)C2=O)c2cccnc12,84*,-8,-1,-13,-13
COc1ccc(N2CCN(CC(O)COc3ccc(F)cc3)CC2)cc1 (stereo not given),0,-13,0,-13,0
CCOC(=O)C(=CNCC(=O)OC)C(=O)OCC,-1,4,1,36*,2
COc1ccccc1NC(=O)Nc1nc(C(C)(C)C)cs1,0,-26,-3,35*,-18
CCCNC(=O)COC(=O)/C=C/c1ccc(C)o1,2,-6,-3,30*,-3
COC(=O)c1cc2cc(NS(=O)(=O)c3ccc(C)cc3)ccc2s1,-2,-9,-2,-9,43*
COc1ccc(Nc2cc(C(=O)NCCCN3CCOCC3)c3ccccc3n2)cc1OC,0,-10,-6,30*,-5
COc1cc(OC)c(OC)cc1CNc1sc2c(c1C(=O)Nc1ccccc1OC)CCC2,0,.,.,.,.
CCCSCCCNC(=O)CN1C(=O)COc2ccc(S(=O)(=O)N3CCC(C)CC3)cc21,-1,.,.,.,-5
CC(C)(C)c1cc(OC(=O)c2ccncc2)ccc1O,.,69*,9,.,0
SMILES,D2 ag-1,D2 PAM-1,D2 ag-2,D2 antagonist,D2 PAM-2
Cc1nnc(N2CCC(C(=O)N3CCCCC3)CC2)c2nn(-c3ccccc3)c(C)c12,-1,.,.,.,14
COC(=O)CS(=O)(=O)c1nc2ccccc2nc1N1CCCCC1,1,.,.,.,-6
S=C(Nc1ccc(Cl)c(Cl)c1)NC1CCN(Cc2ccccc2)CC1,2,-18,-1,45*,-28
Cc1ccc(S(=O)(=O)c2cn(C)c3cc(N4CCCC(C)C4)c(F)cc3c2=O)c(C)c1 (stereo not given),0,.,.,.,5
Cc1ccc(NC(=O)CN2C(=O)c3cccnc3Sc3ccccc32)cc1C,0,.,.,.,-14
COc1cc(F)cc(C2=CC(=O)C[C@H](c3ccc(F)cc3)C2)c1,-1,-8,-1,-6,2
O=C1N(CN2CCC3(CC2)OCCO3)c2ccccc2C12OCCCO2,0,-10,-3,4,6
CCN(CCCNC(=O)CN1N=C(c2ccc(OC)cc2)CCC1=O)c1cccc(C)c1,0,.,.,.,.
COc1nc(OC)nc(N2CCC(C(=O)NCC3CCCCC3)CC2)n1,-1,-4,0,-5,14
Cc1ccccc1-n1ncc2c([N+](=O)[O-])cc([N+](=O)[O-])cc21,0,83*,8,-30,12
OC(COc1cc(Cl)c(Cl)cc1Cl)CN1CCN(c2ncccn2)CC1 (stereo not given),26,-31,11,37*,-22
CCN(CC)CCCNC(=O)c1oc2c(c1C)-c1nn(Cc3ccc(Cl)cc3)cc1CC2,-1,.,.,.,2
COc1cc(OC)cc(C(=O)NCc2ccc3c(c2)CCN3C(=O)c2ccccc2)c1,0,.,.,.,0
CCC1CCCCN1S(=O)(=O)c1ccc(NC(=O)c2snnc2C)cc1 (stereo not given),0,-3,4,-8,36*
CC(=O)c1ccc(NC(=O)C2CCC(CNS(=O)(=O)c3ccc4c(c3)CCCC(=O)N4)CC2)cc1 (stereo not given),0,.,.,.,-7
O/N=C1\CCCCc2ccccc21,-1,-5,0,33*,-2
CCOC(=O)c1cnc2ccc(OC(F)(F)F)cc2c1Nc1ccccc1C(=O)O,0,.,.,.,18
Cc1ccc(NC(=O)c2ccc(CSc3nccc(C)n3)cc2)cc1,-1,-30,1,31*,-21
CC(C)Sc1ncc(Cl)c(C(=O)Nc2ccc(S(=O)(=O)N3CCCCC3C)cc2)n1 (stereo not given),.,.,.,.,1
O=C(CN1CCN(c2ccccc2)CC1)N1CCc2ccccc21,1,-24,1,-12,-25
CC(=O)N(c1ccccc1)c1nc(C)cc(C)c1C#N,1,-22,-4,35*,-4
CC(=O)c1cccc(NC(=O)CCc2nc3cccnc3n2Cc2cccs2)c1,-1,.,.,.,0
COCCN(C(=O)CNC(=O)c1ccco1)C(C(=O)NC1CCCC1)c1ccccc1F (stereo not given),1,-2,2,-16,12
Cc1nnc(NC(=O)c2ccc(S(=O)(=O)N3CC(C)CC(C)C3)cc2)o1 (stereo not given),0,-8,-7,-4,35*
CCN1C(=O)[C@H]2[C@@H](c3ccc(C)cc3)N3C(=O)N(c4ccccc4)C(=O)[C@@]3(Cc3ccc(Cl)cc3)[C@H]2C1=O,2,-72,-1,4,5
O=C(O)/C=C/c1ccc([N+](=O)[O-])o1,1,2,14,18,2
Cc1ccc(Nc2nnc(SCC(=O)NC3CCS(=O)(=O)C3)s2)c(C)c1 (stereo not given),1,-35,-7,39*,-8
CCOC(=O)C(=CNc1cc(C)nn1-c1ccc(C)cc1)C(=O)OCC,-1,65*,-1,14,8
Cc1ccc(S(=O)(=O)N2CCN(C(=O)C(C)Cn3nc(C)c(C)c3C)CC2)cc1 (stereo not given),1,2,-1,11,-7

# Compound activity as filed in PubChem.
